Experimental data published in PubChem BioAssay AID588849 (Broad Institute, 2011).
Results with a measured potency or affinity are listed apart.

molecular target: CAAX prenyl protease 2 (Homo sapiens) (UniProt Q9Y256); assay: human Rce1 protease inhibitors, dose response, biochemical, yeast membranes, quenched-peptide fluorescence, cherry-pick (AID 588849); settings: yeast membrane fractions expressing human Rce1, quenched-peptide fluorescence, 4 h; series mostly up to 10 µM; activity change, negative = inhibition: at the top concentration
Sequence (Q9Y256 whole entry, looked up): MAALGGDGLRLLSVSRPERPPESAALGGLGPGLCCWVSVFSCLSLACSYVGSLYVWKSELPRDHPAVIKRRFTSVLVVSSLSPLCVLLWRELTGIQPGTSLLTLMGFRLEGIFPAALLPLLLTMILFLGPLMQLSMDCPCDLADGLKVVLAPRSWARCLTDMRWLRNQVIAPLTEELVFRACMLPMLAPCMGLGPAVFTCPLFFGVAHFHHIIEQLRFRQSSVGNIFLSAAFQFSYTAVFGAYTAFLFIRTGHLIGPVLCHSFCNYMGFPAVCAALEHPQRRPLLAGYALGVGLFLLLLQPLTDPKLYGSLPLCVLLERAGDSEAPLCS

Activity change, negative = inhibition, inactive:
O=C(Nc1ccc(F)cc1)Oc1ccccc1N1CCOCC1 14.8%, CCCCOc1ccc(Cc2c(COCC)[nH]c(=S)[nH]c2=O)cc1 -12.1%, CCC(C)Sc1cc(-c2nc3ccccn3c2NC2CCCCC2)ccc1OC (stereo not drawn) 99.5%, O=c1c(-c2nnc(SCc3ccc(Cl)c(Cl)c3)o2)cccn1Cc1ccccc1 -95.5%, COc1ccc(OC)c(/C=N/c2c(-c3ccc(O)c(OC)c3)nc3ccccn23)c1 19.1%, COc1ccc(S(=O)(=O)N(CC(=O)N2CCCC2)Cc2ccccc2)cc1 4.57%, C=CCc1cccc(/C=N/NC(=O)COc2ccc(-n3cnnn3)cc2)c1O 6.81% [at 3.5 µM], C[C@@]12CCC=C[C@H]1[C@H](c1ccc(/C=C/c3ccccc3)cc1F)N(Cc1ccccc1)C2=O -4.81%, CCn1cc(C(=O)NCCO)c(=O)c2cc(F)c(N3CCN(C)CC3)cc21 7.34%, CC(C)CNC(=O)COc1cccc(C(=O)NCc2ccccc2)c1 10.1%, CCn1c(COc2cccc(C)c2)nnc1SCC(=O)NC1CCCC1 -5.79%, O=C(Nc1cccc2ncccc12)c1cccnc1 -3.28%, CC(C)CNC(=O)Nc1ccc(F)c(Cl)c1 0.189%, Cc1cc(C)c2nc(N(CCCN(C)C)C(=O)c3ccc4c(c3)CCCC4)sc2c1 2.44%, CC(C)c1cc(=O)oc2c3c4c(cc12)CCCN4CCC3 -16%, CC(=O)c1c(C)[nH]c(C(=O)OCc2ccc(Br)cc2)c1C 6%, CC(C)c1cccc(OCC(=O)Nc2ccc(S(=O)(=O)Nc3ccccn3)cc2)c1 3.44%, CCOc1ccc(NC(=O)CCSc2ccc(C)cc2)cc1 -1.72%, O=C(NCCc1c[nH]c2ccccc12)OCCSS(=O)(=O)O 1.36%, CCCCCCSc1cc(-c2nc3cc(C)ccn3c2NCCCC)ccc1OC 4.76%, c1ccc(CNc2nc(N3CCN(Cc4ccccc4)CC3)nc3ccccc23)cc1 26.3% [at 3.5 µM], O=C(CSc1nc2ccccc2s1)N1N=C(c2cccs2)CC1c1ccc(F)cc1 (stereo not drawn) -15.8%, O=C(NC1CC1)c1ccc2c(c1)N(Cc1ccccc1)CCS2 25.6%, NS(=O)(=O)c1ccc(NC(=O)/C=C/c2cn(-c3ccccc3)nc2-c2cccc(Cl)c2)cc1 0.326%, CCn1nc(C)cc1C(=O)NC1CC(C)(C)Cc2c1cnn2-c1cccc(F)c1 (stereo not drawn) 3.87%, Oc1c(N=NC(=S)Nc2ccccc2F)c2ccccc2n1Cc1ccccc1F -11.4%, Cc1c(Cl)c([N+](=O)[O-])nn1CC(=O)N1CCCc2ccccc21 -13.2%, CC(=O)N[C@@H](C)c1nc2ccccc2n1CCCN1CCN(c2nc(-c3ccc(C)cc3)cs2)CC1 5.44%, CN(C)CCNc1ncnc2oc(-c3ccccc3)c(-c3ccccc3)c12 -17.6%, COc1ccc(C)cc1NC(=O)CN1C(=O)COc2ccc(S(=O)(=O)N3CCOCC3)cc21 -18.6%, COCc1c(Br)c(C)[nH]c(=O)c1C#N -4.46%, Cc1cc2cc(C(=O)N3CCc4c([nH]c5ccccc45)C3c3ccccn3)ccc2o1 (stereo not drawn) -4.49%, COc1ccc(N2CCN(C(=O)c3cc(-c4cccs4)nc4ccccc34)CC2)cc1 1.02%, CS(=O)(=O)Nc1ccccc1C(=O)NC1CC2CCC1C2 (stereo not drawn) -5.81%, Cc1ccccc1OC(C)C(=O)N1CCC(Cc2ccccc2)CC1 (stereo not drawn) -8.23%, COC(C/C=C\C(=O)[C@H](C)OCc1ccccc1)OC 2.11%, CCCNC(=O)c1c(N)n(-c2ccc(S(N)(=O)=O)cc2)c2nc3ccccc3nc12 -168%, COC(C/C=C/[C@H](O)[C@@H](C)OCc1ccccc1)OC 15.6%
